Assay outcomes as filed in PubChem BioAssay.
The list is not random: actives were taken first. Their share in the collection is about 7.3%.
NPC1 prom act: qHTS Assay for NPC1 Promoter Activators | Huh7 NPC1 promoter luciferase reporter, 24 h | Potency, µM (titrated, usually from 9.22 µM), hits mostly activators | 320,000 tested, 2.4% active | AID 485313, 2010; further: nearly all actives have a fitted effect of over 60% in size
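Cells: Huh7 expressing luciferase under the NPC1 promoter, 1500/well. Seeded 2 h, compound added, incubated 24 h at 37 °C. Luciferase reagent, 10 min ambient, then luminescence.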
SMN2 splice up: qHTS Assay for Enhancers of SMN2 Splice Variant Expression; HEK293 SMN2-luciferase splicing reporter, luminescence, 30-36 h; 210,000 tested, 2.8% active; Potency, µM (top dose mostly 46.1 µM), hits mostly activators; further: nearly all actives have a fitted effect of over 55% in size
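HEK293 cells carry an SMN2 […]–luciferase reporter in which exon 7 inclusion puts luciferase in frame. Cells were plated 10-12 h before compound addition, then incubated 30-36 h at 37C. ONE-Glo luminescence was read; sodium butyrate at 4.5 mM final served as control.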
KinaseGlo FLuc: Counterscreen for Luciferase (Kinase-Glo TM) Inhibition | Luciferin 4-monooxygenase (Photuris pensylvanica), Q27757 | Kinase-Glo luciferase, ATP luminescence, 8 min | Potency, µM (top dose mostly 38.3 µM), actives largely listed as inhibitors | 200,000 tested, 0.28% active | AID 1379, 2008; further: nearly all actives have a fitted effect of over 60% in size
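Inhibition of Kinase-Glo luciferase light generation was assessed at 10 uM ATP in pH 7.2 imidazole buffer, with luminescence measured after eight minutes at ambient temperature.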
FLuc counter: qHTS profiling assay for firefly luciferase inhibitor/activator using purifed enzyme and Km concentrations of substrates (counterscreen for miR-21 project) | Luciferin 4-monooxygenase (Photinus pyralis), P08659 | purified FLuc, Km substrates, luminescence inhibition | Potency, µM (highest dose often 57.5 µM), usual class: inhibitors | 360,000 tested, 6.9% active | AID 588342, 2011; further: nearly all actives have a fitted effect of over 55% in size
Target sequence (P08659 whole entry, looked up): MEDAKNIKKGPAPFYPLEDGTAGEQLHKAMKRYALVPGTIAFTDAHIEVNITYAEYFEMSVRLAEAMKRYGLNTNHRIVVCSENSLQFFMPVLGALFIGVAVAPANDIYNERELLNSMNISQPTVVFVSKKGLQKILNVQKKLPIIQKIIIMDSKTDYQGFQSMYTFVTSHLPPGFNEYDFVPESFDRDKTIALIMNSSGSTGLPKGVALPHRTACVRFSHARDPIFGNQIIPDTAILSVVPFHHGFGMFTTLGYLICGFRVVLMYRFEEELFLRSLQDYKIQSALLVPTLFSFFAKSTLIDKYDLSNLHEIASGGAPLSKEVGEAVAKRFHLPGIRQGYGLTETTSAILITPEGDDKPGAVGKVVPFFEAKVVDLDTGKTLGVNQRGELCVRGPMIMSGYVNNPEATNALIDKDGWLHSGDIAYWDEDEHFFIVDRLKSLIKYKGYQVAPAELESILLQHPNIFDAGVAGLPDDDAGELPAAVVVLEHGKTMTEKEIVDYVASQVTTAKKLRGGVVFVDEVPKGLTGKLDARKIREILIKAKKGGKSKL
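Purified P. pyralis luciferase (10nM final) with 10uM D-luciferin and 10uM ATP (Km levels) in 50mM Tris acetate pH 7.5, 10mM Mg acetate, 0.01% Tween-20, 0.05% BSA; qHTS 6-point titration, ~60 µM downward; luminescence read.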
Rab9 promoter act: qHTS Assay for Rab9 Promoter Activators; 320,000 tested, 2.8% active; AID 485297, 2010; Potency, µM (series often up to 9.22 µM), usual class: activators; Huh7 Rab9 promoter-luciferase reporter, luminescence, 24 h; further: nearly all actives have a fitted effect of over 60% in size
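Using Huh7 cells stably transfected with Rab9 promoter–luciferase, compounds were incubated 24 h at 37 °C, 5% CO2; luciferase luminescence was read 10 min after reagent addition.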
ELG1 genotoxic: qHTS screen for small molecules that induce genotoxicity in human embryonic kidney (HEK293T) cells expressing luciferase-tagged ELG1 | HEK293T ELG1-luciferase reporter, luminescence, 16 h | Potency, µM (titrated, usually from 46 µM), hits mostly activators | 330,000 tested, 1.3% active | AID 504466, 2011; further: nearly all actives have a fitted effect of over 60% in size
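ELG1-luciferase HEK293T cells, 2,000/well; compound pinned in; 16 hr, 37 °C, 5% CO2; ONE-Glo, 30 min RT; luminescence on CCD imager.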
Hits are given with their value; 0 = inactive; ? = inconclusive; - = no result given; [ ] = another dose, or the depositor's remark. The call rests on the fitted dose curve; in most records, active means well fitted curve in the direction sought with a large enough effect; inconclusive means small, poorly fitted or top-dose-only effect, or another doubt; inactive means no such curve, though single readings can be large; an effect the other way counts as inactive or inconclusive.

SMILES	NPC1 prom act	SMN2 splice up	KinaseGlo FLuc	FLuc counter	Rab9 promoter act	ELG1 genotoxic
Cc1ccc(-c2nnc(SCC(=O)N3CCCC3)o2)cc1C	?	11µM	0	15µM	3.5µM	?
O=C(c1cnccn1)N1CCC2(CC1)CN(c1ccccc1)C2	-	0	0	-	-	-
CC(C)(C)C1CCc2sc(-c3nnc(CCl)o3)cc2C1 (stereo unspecified)	0	0	0	23.9µM	0	0
O=c1oc2ccc(Br)cc2cc1-c1nc2ccccc2o1	0	0	0	0	0	0
COC(=O)c1c(C)[nH]c(C(=O)/C=C/c2ccccc2F)c1C	1.3µM	-	-	0.3µM	1µM	4.6µM
Cc1scc(C(=O)N/N=C/c2ccco2)c1C	?	11µM	0	11µM	2.8µM	?
COC(=O)c1ccccc1NC(=O)c1ccc2c(c1)OCCO2	0	?	0	?	0	0
Cc1ccn2c(=O)c(C(=O)NC3CCCCC3C)c(O)nc2c1 (stereo unspecified)	0	-	-	0	0	0
Cc1ccc(-c2cc(C(=O)Nc3ccncc3)c3ccccc3n2)cc1	0	-	-	10.7µM	0	0
CC(C)OC(=O)c1cc2ccccc2[nH]1	0	0	0	?	0	0
Cc1ccc(/C=N/N=C/c2ccc(C)cc2)cc1	?	?	0	2.39µM	?	20.6µM
CCc1ccc(-n2nc3cc(C)c(N)cc3n2)cc1	0.32µM	-	-	0.19µM	0.13µM	0.41µM
Nc1c(C(=O)Nc2ccc(Cl)c(C(=O)O)c2)sc2nc3c(cc12)CCCC3	?	-	-	2.7µM	?	0
COC(=O)c1cccc(NC(=S)Nc2cccc(Cl)c2Cl)c1	0	0	0	0	0	0
COc1cccc(-c2cc(C(=O)NCC3CCCO3)c3cc(C)cc(C)c3n2)c1 (stereo unspecified)	0	-	-	1.9µM	0	0
Cc1nc2ccc3nc(NC(=O)C4COc5ccccc5O4)sc3c2s1 (stereo unspecified)	0	0	0	0	0	0
COc1ccc(C(=O)NNc2ccccc2)cc1	0	0	0	0	0	?
CCOC(=O)Cc1c(C)nc2c(-c3cccc(Br)c3)c[nH]n2c1=O	0	0	0	21.3µM	0	0
O=C1Nc2ccccc2C1(c1ccccc1)c1ccccc1	0	0	0	0	0	0
O=C(Nc1ccc(N2CCN(C(=O)c3cccs3)CC2)c(Cl)c1)c1ccco1	0	0	0	?	0	0
COc1ccc(/C=C/C(=O)NNC(=O)c2ccncc2)c(OC)c1	0	-	-	13µM	0	0
O=C(c1cn(-c2ccccc2)nc1-c1cccs1)N(CCO)Cc1ccccc1	0	?	0	?	0	0
O=C(/C=C\Nc1cccc(F)c1)c1cccs1	3.98µM	6.31µM	0	0.849µM	3.98µM	?
COc1ccc(CCNC(=O)c2cc3c(=O)n4cccc(C)c4nc3n(Cc3ccncc3)c2=N)cc1	0	0	0	0	0	0
CCOc1ccc(-c2nc(-c3ccccc3)no2)cc1OCC	?	0	0	13.5µM	?	?
SMILES	NPC1 prom act	SMN2 splice up	KinaseGlo FLuc	FLuc counter	Rab9 promoter act	ELG1 genotoxic
O=C(Nc1ccc(Cl)c(Cl)c1)C1CCN(C(=O)c2ccco2)CC1	0	-	-	0	0	0
CCOc1ccccc1N1CC(c2nc3ccccc3n2CCCOc2ccccc2OC)CC1=O (stereo unspecified)	-	0	-	16.9µM	-	-
CN1c2ccccc2C2(C)CCCC3=Cc4cc([N+](=O)[O-])cc([N+](=O)[O-])c4OC312 (stereo unspecified)	0	0	0	0	0	0
CC(CN1CCCC1)OC(=O)c1ccc(Cl)cc1Cl (stereo unspecified)	0	-	-	?	0	0
COC(=O)c1ccc(NC(=O)CCN2CCCCC2)cc1	0	0	0	0	0	0
COc1cccc(C(=O)N/N=C(/c2ccccc2)c2ccccn2)c1	0	0	0	19µM	0	0
Cc1cc2nc(N)sc2cc1C	-	?	0	9.53µM	-	-
CCN(CC)S(=O)(=O)c1cccc(-c2nnc(SCc3nc4ccccc4s3)o2)c1	0	0	0	15µM	?	0
CN(C)/C=N/c1nc(-c2ccc3ccccc3c2)cs1	0.501µM	-	-	4.78µM	0.355µM	?
CC(C)(C)c1ccc(OC(=O)c2ccccc2)cc1	0	-	-	2.4µM	0	0
COc1ccc(-c2cc3cc(OC)c(OC)cc3c(C)n2)cc1	?	-	-	17µM	?	0
COC(=O)N/N=C/c1cccc(OCCSc2ccc(Cl)cc2)c1	?	11µM	0	0	0	0
O=C(COC(=O)CNS(=O)(=O)c1ccc(Br)cc1Cl)NC1CC1	0	-	-	0	0	0
O=C(c1c[nH]c2ccccc12)N1CCN(c2ccccc2)CC1	0	0	0	0	0	0
CCC(Cc1ccccc1)NC(=O)c1oc(=O)c2ccccc2c1-c1ccccc1 (stereo unspecified)	-	-	-	0	-	-
COc1cc(NC(=O)c2ccc(Br)o2)c(C(=O)O)cc1OC	0	0	0	21µM	0	0
Clc1ccc(-c2cn3cc(Cl)ccc3n2)cc1	3.5µM	-	-	0.27µM	0.79µM	1.3µM
COC(=O)c1cc(=O)nc2sc(-c3ccccc3)nn12	0	0	0	0	0	0
Cc1ccccc1C(=O)Nc1sc2c(c1C(=O)O)CCC2	0	0	0	19µM	0	0
COc1ccc(NS(=O)(=O)c2cccc(NC(=O)CNC(C)=O)c2)cc1	0	-	-	0	0	0
Cc1ccccc1C(=O)O/N=C(\c1ccccc1)c1ccccn1	0	0	0	21µM	0	0
CCc1ccc(-c2nc(SCC(=O)NC3CC3)n[nH]2)cc1	0	-	-	13µM	0	?
COc1ccc(C)cc1NC(=O)CN(c1ccccc1)S(=O)(=O)N(C)C	-	0	-	0	-	-
CCCOc1ccc(C(=O)Nc2ccc(NC(=O)c3ccc(Br)cc3)cc2)cc1	-	0	-	0	-	-
COCCCN1C(=O)c2ccc(C(=O)Nc3ccc(C)cc3C)cc2C1=O	0	-	-	?	0	0
COc1ccc(S(=O)(=O)N2Cc3ccccc3CC2C(=O)O)cc1 (stereo unspecified)	0	0	0	0	0	0
Cc1cc(C)n(CCN(C)C(=O)CCc2nnc(CCC3CCCCC3)o2)n1	?	-	0	15.1µM	?	?
Cc1cccc(C(=O)OC2CCOC2=O)c1O (stereo unspecified)	0	-	-	0	0	0
Cc1cccc(NC(=O)c2c(NC(=O)C(F)(F)F)sc3c2CCCCC3)c1	-	0	-	13.5µM	-	-
